Assay outcomes (PubChem)
Only some compounds are listed: those with a hit (about 2.7% of all), similar ones and a draw of the others.
A549 tox: kills or reduces viability of A549 cells in Nrf2 counter-screen. A549 ARE-Fluc cells, CellTiter-Fluor viability, 18-24 h. Potency, µM (doses to about 46 µM), for inactives: top-dose activity change, negative = cytotoxicity, actives largely listed as inhibitors. 0.16% of 390,000 active; further: potency means the concentration at half of the fitted maximal effect; on the % scale 0 is the no-effect control and ±100 the full control effect
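Cytotoxicity counterscreen: CellTiter-Fluor fluorescence was measured in A549 ARE_Fluc cells after 18-24 h of compound exposure in a concentration series. The subsequent BugLite luminescent read reports ARE-luciferase activity.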
IDH1 R132H inh: blocks human mutant IDH1 R132H enzyme | O75874 | IDH1-R132H enzyme, NADPH consumption, diaphorase/resazurin fluorescence | Potency, µM (top dose mostly 76.6 µM), for inactives: top-dose activity change, negative = inhibition, actives largely listed as inhibitors | 0.093% of 390,000 active; further: potency means the concentration at half of the fitted maximal effect; on the % scale 0 is the no-effect control and ±100 the full control effect; nearly all actives have a fitted effect of over 65% in size
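IDH1-R132H (0.5 ug/mL dispensed) in pH 7.5 Tris buffer was preincubated 30 min with compound, then given a substrate mix of 0.016 mM NADPH and 2 mM alpha-KG for 80 min at room temperature; remaining NADPH was read by diaphorase/resazurin fluorescence.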
12-LOX inh: inhibitors of human 12S-lipoxygenase ALOX12; 1.1% of 580,000 active; P18054; Potency, µM (top dose mostly 108 µM), for the others: at the highest dose activity change, negative = inhibition, usual class: inhibitors; AID 1671190; purified 12hLO, xylenol orange hydroperoxide absorbance; further: potency means the concentration at half of the fitted maximal effect; on the % scale 0 is the no-effect control and ±100 the full control effect
Target sequence (P18054 whole entry, looked up): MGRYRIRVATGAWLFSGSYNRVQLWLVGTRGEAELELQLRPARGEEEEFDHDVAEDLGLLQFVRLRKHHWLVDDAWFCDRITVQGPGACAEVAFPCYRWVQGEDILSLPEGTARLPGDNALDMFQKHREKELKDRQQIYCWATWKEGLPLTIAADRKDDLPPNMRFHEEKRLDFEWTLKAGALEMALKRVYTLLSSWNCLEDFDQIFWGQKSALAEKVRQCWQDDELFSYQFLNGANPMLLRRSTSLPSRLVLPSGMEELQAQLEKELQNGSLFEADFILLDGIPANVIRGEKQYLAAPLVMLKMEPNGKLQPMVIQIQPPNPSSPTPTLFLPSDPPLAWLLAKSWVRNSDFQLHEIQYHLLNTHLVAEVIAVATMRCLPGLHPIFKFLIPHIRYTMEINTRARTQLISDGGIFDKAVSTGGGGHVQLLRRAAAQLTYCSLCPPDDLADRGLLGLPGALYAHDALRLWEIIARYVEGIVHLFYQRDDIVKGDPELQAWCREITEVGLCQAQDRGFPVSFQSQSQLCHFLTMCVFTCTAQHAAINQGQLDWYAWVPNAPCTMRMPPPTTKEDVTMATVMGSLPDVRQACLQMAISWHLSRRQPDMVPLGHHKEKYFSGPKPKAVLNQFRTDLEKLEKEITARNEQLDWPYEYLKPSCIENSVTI
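Hydroperoxide product was detected by ferrous iron/xylenol orange as the 573 to 405 nm absorbance ratio. Arachidonic acid at 40 uM (final) was turned over for 30 min at room temperature by 150 nM human 12hLO, pH 7.0 Hepes buffer, after 15 min compound preincubation.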
Nrf2 block: Nrf2 pathway inhibition; A549 ARE-Fluc reporter, luciferase luminescence, 18-24 h; Potency, µM (doses to about 46 µM), without a hit: at the highest dose activity change, negative = inhibition, usual class: inhibitors; 2.1% of 360,000 active; AID 504444; further: potency means the concentration at half of the fitted maximal effect; on the % scale 0 is the no-effect control and ±100 the full control effect; nearly all actives have a fitted effect of over 60% in size
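Reporter: ARE-Fluc in A549. Exposure: 18-24 h, 37 °C, 5% CO2, 5% FBS OPTI-MEM. Readouts: fluorescent cytotoxicity (CellTiter-Fluor), then luminescent Nrf2 signal after BugLite.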
Nrf2 ARE act: activates Nrf2 signaling; AREc32 ARE-luciferase reporter (MCF7-derived line), luminescence, 24 h; Potency, µM (titrated, usually from 46.1 µM), for inactives: top-dose activation, actives largely listed as activators; 0.31% of 410,000 active; AID 624171; further: potency means the concentration at half of the fitted maximal effect; % of control where 0% means no effect; nearly all actives have a fitted effect of over 65% in size
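AREc32 cells carrying an ARE-driven firefly luciferase, 1000 cells/well in OPTI-MEM with 5% FBS, dosed after overnight attachment and incubated 24 hr at 37 deg C. Steady-Glo luminescence read after 30 min at RT.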
LDHA block: LDHA (human) enzyme inhibition | P00338 | activity change, % (values are at about 110 or 230 µM) | purified LDHA, NADH/diaphorase-resazurin fluorescence; hits give low values | 0.15% of 480,000 active | AID 1347041; in the data active means activity change below about -30%; inconclusive means mostly about -25% to -30%;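 further: plate controls were DMSO wells for no effect and wells without enzyme for full effect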
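Remaining NADH was detected by diaphorase (0.133 mg/mL) converting 37 µM resazurin to fluorescent resorufin, read at 0 and 20 minutes. The preceding 5-minute room-temperature reaction used 2 nM LDHA, 0.2 mM sodium pyruvate and 0.06 mM NADH at pH 7.4.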
Active calls of the source: *; u = inconclusive; x = no result given; ! = a repeat was not active; [ ] = remark or other dose. Unless noted, the call rests on the fitted dose curve; in most records, active means well fitted curve in the direction sought with a large enough effect; inconclusive means small, poorly fitted or top-dose-only effect, or another doubt; inactive means no such curve, though single readings can be large; an effect the other way counts as inactive or inconclusive.

SMILES | A549 tox | IDH1 R132H inh | 12-LOX inh | Nrf2 block | Nrf2 ARE act | LDHA block
Cc1cccc(Cn2cc(/C=C/[N+](=O)[O-])c3ccccc32)c1 | x | u | u | 16.4µM* | -3.1% | 5.0
CCN(CC)S(=O)(=O)c1nnc(NC(=O)COc2ccccc2)s1 | 9.2% | 12.6% | -7.8% | u | 0.7% | -0.3
COc1cc(NC(=S)N2CCC(C(O)(c3ccccc3)c3ccccc3)CC2)cc(OC)c1 | 10.9% | -1.1% | 39.8µM* | 2.6% | -0.5% | 0.4
Cc1cc(Cl)cc2sc(=S)[nH]c12 | 2.7% | -5.5% | 11.2µM* | 14.0% | 3.3% | -7.7
Cc1ccc(-n2nc3c(=O)n(C(C)C(=O)NCCC4=CCCCC4)nc(C)c3c2C)cc1 (stereo not drawn) | -16.2% | -3.0% | 24.6% | 20.6µM* | 0.6% | 1.9
O=C(CN1CCC(Cc2ccccc2)CC1)NCCc1ccc(F)cc1 | u | 4.4% | 271.0% | u | 0.1% | -3.1
Cc1ccccc1CCNC(=O)c1ccc(Cl)c(S(=O)(=O)N2CC(C)OC(C)C2)c1 (stereo not drawn) | -5.0% | 0.4% | -14.4% | 5.17µM* | 2.3% | -2.8
Nc1c(C(=O)NCCN2CCOCC2)c2nc3ccccc3nc2n1CCc1ccccc1F | -7.6% | 1.6% | -16.4% | u | 0.1% | -0.9
COc1c(O)ccc(/C=N/NC(=O)c2ccc3c(c2)OCCO3)c1[N+](=O)[O-] | 1.8% | 0.2% | 17.3% | 5.17µM* | 3.7% | -2.4
Cc1ccc(/C=N/Nc2ccc(Cl)c(Cl)c2)cc1 | x | x | u | x | x | -2.5
CCc1ncncc1C(=O)O | x | x | u | x | x | 8.2
COc1ccc2oc(-c3ccc(NC(=O)c4ccccc4OC)cc3)nc2c1 | x | x | u | x | x | -0.2
S=c1[nH]nc(-c2cc(-c3ccco3)[nH]n2)n1-c1ccccc1 | -1.1% | 1.1% | 22.4µM* | -5.8% | u | -12.6
Cc1ccc(CNc2nc3c(c(=O)[nH]c(=O)n3C)n2CCCc2ccccc2)cc1 | x | x | -26.1% | x | x | 3.8
O=C1CCCC2=C1C(c1cccs1)n1nc(SCc3ccccc3F)nc1N2 (stereo not drawn) | -27.0% | 3.3% | 8.0% | 18.4µM* | 0.1% | 5.0
COc1ccc2c(c1)Cc1sc(NC(=O)c3cccc(C)c3)nc1-2 | -12.7% | x | u | 20.6µM* | 2.2% | 27.0
COC(=O)c1cc2ccccc2cc1OC(=O)Cc1cc(C(C)=O)ccc1OC | x | x | 5.7% | x | x | 4.7
CC(C)Cc1cc(C(=O)N2N=C(C(F)F)CC2(O)C(F)F)c2ccccc2n1 (stereo not drawn) | -21.4% | 2.3% | -3.8% | u | -0.6% | -4.8
CCCCNC(=S)Nc1cccc2cnccc12 | -5.4% | -1.8% | -13.5% | -21.7% | 3.7% | 4.7
COc1ccccc1NC(=O)/C=C\c1ccco1 | 8.6% | -6.3% | u | u | u | -2.3
CCc1cc(C(=O)NC2CCCN(Cc3ccccc3F)C2)n(C)n1 (stereo not drawn) | -8.8% | -4.4% | -5.2% | 13µM* | 0.2% | -1.4
COc1cc(/C=C/C(=O)OCC(=O)N(C2=CCCCC2)C2CC2)ccc1OC(F)F | x | x | -9.6% | x | x | 6.5
O=C(N/N=C/c1ccc(Br)s1)c1ccco1 | -6.2% | 0.4% | 69.0% | 23.2% | u | 0.2
S=c1[nH]nc(-c2cc(-c3ccco3)[nH]n2)n1-c1ccccc1Cl | 0.9% | 17.9% | u | -24.1% | 17.7% | -4.6
Cc1nc2cc(NS(=O)(=O)c3cc(F)cc(F)c3)ccc2o1 | x | x | -4.5% | x | x | -1.9
SMILES | A549 tox | IDH1 R132H inh | 12-LOX inh | Nrf2 block | Nrf2 ARE act | LDHA block
Cc1ccc(NC(=O)c2ccc(CNS(=O)(=O)c3ccc4c(c3)C(C)(C)C(=O)N4C)cc2)cc1F | -18.9% | 11.9% | -36.6% | 23.1µM* | 0.4% | 0.6
Cc1cc(C(=O)N2CCNCC(O)C2)c(-c2ccccc2)o1 (stereo not drawn) | x | x | 21.5% | x | x | x
COc1ccc(CCNC(=O)[C@H](C)N2C(=O)N3CCc4c([nH]c5ccccc45)[C@@]3(C)C2=O)cc1 | -11.6% | -3.9% | 46.2% | 14.6µM* | -1.3% | -9.5
COc1ccc(/C=N/NC(=O)c2ccc3ccccc3c2)cc1OS(=O)(=O)c1ccc(NC(C)=O)cc1 | -27.7% | 5.2% | 2.9% | 11.6µM* | -0.1% | -1.3
Cc1cc(=S)[nH]c2c(C)cccc12 | 1.3% | 9.3% | 1.12µM*! | 4.2% | -0.1% | 6.5
C=CC(=O)Nc1ccc(N(C)c2ccnc(Nc3ccc(N4CCN(C)CC4)cc3)n2)cc1 | 7.31µM* | 19.4% | 8.7% | 14.8% | 5.0% | 4.5
NC(=S)c1ccc(S(N)(=O)=O)cc1 | x | x | 3.16µM* | x | x | -6.7
O=C(Nc1ccc(Cn2cncn2)cc1)c1csc(NC2CC2)n1 | x | x | 2.1% | x | x | -19.6
Cc1ccccc1Oc1c(CCC(=O)NCC2CC2)c(C)nn1-c1ccc(F)cc1 | x | x | 10.4% | x | x | x
CCOc1c2ccc(C(=O)NCc3cc(C(F)(F)F)cc(C(F)(F)F)c3)cc2nn1CCOC | -5.9% | 6.1% | 4.8% | u | -0.1% | 1.2
COc1ccc(C2=CC3=C(Br)C(=O)C(C)(OC(=O)c4cccs4)C(=O)C3=CO2)cc1 (stereo not drawn) | -9.5% | -1.4% | 6.31µM* | 14.5% | 6.8% | 7.9
O=C(c1ccc(C(F)(F)F)cc1)N1CCNCC1 | x | x | u | x | x | -2.7
CSCC[C@H](NC(=O)OC(C)(C)C)c1nnc(SCc2ccc(F)cc2)o1 | -9.9% | 2.5% | -9.4% | 25.9µM* | -0.1% | -0.8
CC(=O)N1CCC(N[C@@H]2C[C@H](COc3cccc(C)n3)[C@@H](O)[C@H]2O)CC1 | x | x | 15.8µM* | x | x | x
Cc1nn(Cc2n[nH]c(=S)n2Cc2ccccc2)c(C)c1Cl | 1.1% | -0.6% | 44.7µM* | -10.2% | -0.5% | -3.4
CCOC(=O)C1C(C)=C/C(=N\O)CC1C(C)C (stereo not drawn) | x | x | -3.3% | x | x | 8.4
O=S(=O)(c1ccccc1)c1nc(Nc2cccc(O)c2)sc1Cl | 7.2% | -1.8% | 35.5µM* | -0.1% | 4.8% | -9.5
Cc1ccc(C(=O)O)cc1NC(=S)NC(=O)c1ccc(-c2ccc(Cl)cc2)o1 | -1.8% | -16.0% | 2µM* | 13.3% | -0.5% | -5.4
Cn1c(=O)n(C)c2cc(NS(=O)(=O)c3ccc(C(C)(C)C)cc3)ccc21 | -6.3% | -0.3% | u | 10.3µM* | 4.4% | -4.5
O=C(OCc1ncc(-c2ccc(Cl)cc2)o1)c1cccc(F)c1 | x | x | -17.1% | x | x | -5.6
O=C(CSc1nnc(SCc2ccccc2)s1)N/N=C/C=C/c1ccccc1[N+](=O)[O-] | 4.1% | 3.1% | 1.2% | 13.0% | 0.5% | -2.5
N#Cc1ccc(CN2CCN(C(=O)c3ccc(Cn4nnc5ccccc54)cc3)CC2)cc1 | x | x | u | x | x | -1.9
